Potency and affinity values are given separately. Results filed as inconclusive are left out. Active and inactive are the calls of the source.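 How the source made its calls, unless noted: active means signal-lowering compounds whose fitted half-maximal concentration is at or below twice the top tested dose in every run; inconclusive means runs disagree, flat 30 to 70% inhibition, or poor curve fit; inactive means the rest.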
How the values were obtained:
[1] = RMG-1 ovarian cancer cell viability loss – cherry-pick, dose response (AID 687029;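 active means signal drop whose fitted half-maximal concentration is at most twice the top valid dose, in every test run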;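 further: cells exposed to compound for 96 hours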)
[2] = CMV-driven luciferase expression suppression in HEK293 – cell-based, luminescence, dry powder, counter-screen for Pax8 inhibitor project, dose response (AID 743020);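 further: HEK293 cells stably expressing the CMV luciferase reporter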
[3] = general cell-killing toxicity readout – plate reader, dry powder samples, cytotoxicity control for PAX8 inhibitor project, dose response (AID 743021; call rule not given here)

Measured: outcome

COc1ccc(OC)c2sc(N(CCCN(C)C)C(=O)CCS(=O)(=O)c3ccccc3)nc12
inactive: all assays above

CN1CC(=O)N2C(c3ccc(Cl)cc3)c3[nH]c4ccccc4c3C[C@H]2C1=O (stereo partly drawn)
inactive: all assays above

CC(=O)Nc1ccc(NC(=O)c2nc(S(=O)(=O)Cc3ccccc3)ncc2Cl)cc1
inactive: all assays above

COc1ccc(C(=O)CCS(=O)(=O)c2ccc(C)cc2)cc1OC
inactive: all assays above

CN1CCN(c2ccc(S(=O)(=O)N3CCCCC3)cc2NC(=O)/C=C/c2ccc(Cl)c([N+](=O)[O-])c2)CC1
inactive: all assays above

CCSc1nsc(NC(=O)Nc2cccc(F)c2)n1
inactive: all assays above

O=C(Cn1ncc(Cl)c(Cl)c1=O)Nc1ccc2c(c1)OCO2
inactive: all assays above

CCOC(=O)C1=CN(Cc2cccc(-c3cccnc3)c2)S(=O)(=O)N(C)C1C (stereo not drawn)
inactive: all assays above

O=C(Nc1cc(S(=O)(=O)N2CCCCC2)ccc1Cl)c1ccccc1NS(=O)(=O)c1ccc(F)cc1
inactive: all assays above

Cc1cccc(CS(=O)(=O)c2ncc(Cl)c(C(=O)Nc3ccc(F)cc3)n2)c1
inactive: all assays above

Cc1ccc(C(=O)c2cc([N+](=O)[O-])ccc2N2CCCCC2)c(C)c1
inactive: all assays above

Source: PubChem BioAssay
